# Measurements published in PubChem BioAssay AID2540 (Sanford-Burnham Center for Chemical Genomics, 2010).
# The campaign covered roughly 330,000 compounds. About 4,100 (1.2%) were called active. The entries come from a sample that favours actives as a whole. Unmarked numbers belong to inactive results. Rule as the data show it: active = inhibition above about 50%; inactive = the rest.
# Target: Sentrin-specific protease 8 (Homo sapiens) (UniProt Q96LD8)
# Assay: SENP8 protease inhibitors, primary screen, biochemical, luminescence (AID 2540)
# Settings: purified SENP8, Z-RLRGG-aminoluciferin cleavage, at 10 µM, hits give high values
# Sequence of Sentrin-specific protease 8 (Homo sapiens) (Q96LD8 whole entry, looked up): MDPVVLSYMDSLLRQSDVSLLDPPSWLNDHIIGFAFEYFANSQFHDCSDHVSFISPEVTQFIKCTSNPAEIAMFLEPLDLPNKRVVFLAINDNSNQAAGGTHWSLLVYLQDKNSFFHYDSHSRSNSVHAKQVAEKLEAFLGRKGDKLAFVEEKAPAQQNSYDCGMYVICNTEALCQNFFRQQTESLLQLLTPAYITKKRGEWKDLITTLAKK
row,Compound,inhibition
1,COc1ccc(-n2ncc3c(SCC(=O)NNC(C)=O)ncnc32)cc1,53.4% (active)
2,O=C(CSc1nccc(=O)[nH]1)Nc1ccc(N2CCOCC2)c(Cl)c1,2.95%
3,O=C(OCC(=O)N1CCN(c2ccccc2)CC1)c1ccc([N+](=O)[O-])s1,58.1% (active)
4,COc1ccc(-n2nnnc2CNC(=O)c2ccc3ccccc3c2)cc1,-10.6%
5,CN(C)c1ccc(/C=C/C(=O)c2ccc(O)cc2)cc1[N+](=O)[O-],-28.3%
6,COc1ccc(OC)c(NC(=O)c2cnn(-c3ccccc3Cl)c2NC(=O)c2ccco2)c1,7.71%
7,COc1ccc(NC(=O)Nc2cccc3cccnc23)cc1,81% (active)
8,Cc1cc(C(=O)N/N=C/c2ccc(N3CCOCC3)cc2)c(C)o1,84.5% (active)
9,Cc1csc(NC(=O)c2ccc(C)s2)n1,-2.73%
10,Cc1cc(C)c(C#N)c(SCS(=O)c2ccc(C(C)(C)C)cc2)n1 (stereo not drawn),-4.22%
11,O=C(Nc1ccc(O)cc1)c1ccc(NC(=O)c2ccco2)cc1,-13.6%
12,COc1ccccc1C(=O)Nc1ccc(NC(=O)c2ccco2)c(C)c1,42.6%
13,O=C(NCCCN1CCCC1=O)C(=O)NCC1OCCN1S(=O)(=O)c1ccc(Br)cc1 (stereo not drawn),-0.009%
14,COc1ccc(NS(=O)(=O)c2cc(C(=O)Nc3ccccc3C(=O)O)ccc2C)cc1,-12.1%
15,Cc1ccc2nc(/C(C#N)=C\c3ccc(OC(=O)c4cccs4)cc3)[nH]c2c1,3.01%
16,c1c2c(cc3sc(N4CCCCC4)nc13)OCCO2,96.5% (active)
17,CCc1ccc(NC(=O)CCNS(=O)(=O)c2cccs2)cc1,-0.839%
18,CC1=C2C(=O)OC(c3ccoc3)C2(C)CCC1 (stereo not drawn),-1.03%
19,O=C(O)/C=C/C(=O)NNc1ccc([N+](=O)[O-])cc1,69.3% (active)
20,CC(CNc1ccc([N+](=O)[O-])c2cccnc12)Nc1c([N+](=O)[O-])cc(C(F)(F)F)cc1[N+](=O)[O-] (stereo not drawn),-1.48%
21,Cc1ccc2nc(N3CCN(C(=O)c4ccco4)CC3)sc2c1,-13.8%
22,COc1ccccc1-c1nnc(-c2ccc(F)cc2)o1,24.5%
23,NC(=O)CC[C@@H]1NC(=O)[C@@H]2CCCN2C(=O)c2cc([N+](=O)[O-])cc(F)c2NCCC[C@@H](C(N)=O)NC1=O,-2.54%
24,COc1ccc(CNC(=O)Cc2ccc(-c3ccccc3)cc2)cc1OC,-1.75%
25,COC(=O)C1=CN(c2ccc(F)c(F)c2)C=C(C(=O)OC)C1c1ccc([N+](=O)[O-])cc1,-9.67%

row,Compound,inhibition
1,Cc1ccccc1NCC(=O)N/N=C\c1ccc([N+](=O)[O-])s1,33%
2,c1ccc2[nH]c(-c3nc4ccccc4[nH]3)nc2c1,92.4% (active)
3,CCCc1cc(=O)[nH]c(SCc2ccc(C#N)cc2)n1,0.541%
4,CCOC(=O)N1CCN(c2c(NCCN3CCN(c4ccccc4F)CC3)c(=O)c2=O)CC1,-9.98%
5,CC(NC(=O)Nc1cccc([N+](=O)[O-])c1)c1ccc2c(c1)OCO2 (stereo not drawn),-0.051%
6,C[C@@H](C(=O)Nc1ccc2ccccc2c1)[C@@H]1C[C@@]1(C)[C@@H](NC(=O)c1cccnc1)c1ccccc1,13.1%
7,Cc1cccc(NC(=O)c2cc(N3C(=O)CCC3=O)ccc2Cl)n1,-1.19%
8,COc1ccc(/C=C2/SC(=O)N(CCCCCC(=O)Nc3ccccc3C(=O)O)C2=S)cc1,50.3% (active)
9,COC(=O)[C@@H](NC(=O)NCc1cccc(OC)c1)C(C)C,0.612%
10,Cc1ccc(NC(=O)c2cc(-c3ccccc3O)n[nH]2)cc1C,-13.8%
11,O=C(CN(c1ccccc1)S(=O)(=O)c1ccc(Cl)cc1)Nc1ccccc1C(=O)N1CCCC1,2.45%
12,COC(=O)c1ccc(Sc2ccc(F)cc2)c(N)c1,-1.32%
13,COc1ccc(C2C3=C(OC(C)=O)c4ccccc4C3=Nc3c2c(=O)n(C)c(=O)n3C)cc1 (stereo not drawn),7.93%
14,O=C(/C=C/c1ccco1)Nc1ccc(Oc2ccccc2)cc1,58.9% (active)
15,COc1ccc([N+](=O)[O-])cc1NC(=O)C(C)OC(=O)C1c2ccccc2Oc2ccccc21 (stereo not drawn),-5.39%
16,COc1ccc(/C=C2\CCc3ccccc3C2=O)c(OC)c1OC,-6.3%
17,CCOc1ccc(S(=O)(=O)N/N=C(\C)c2ccc(Cl)c(Cl)c2Cl)cc1,1.79%
18,CCn1c(SCC(=O)NC2CC2)nnc1-c1ccccc1OC,-9.1%
19,CN(CC(=O)NCc1cccnc1)S(=O)(=O)c1cc(Cl)ccc1Cl,3.65%
20,O=C(NCc1cccnc1)c1cccc(-c2cc3ccccc3oc2=O)c1,-8.55%
21,O=C(Nc1ccc2c(c1)OCCO2)c1ccoc1,-5.62%
22,CC(C)(CSc1nncn1/N=C/c1ccco1)NS(=O)(=O)c1ccc(Cl)cc1,-9.04%
23,Clc1ccc(-c2cc(C3CCNCC3)[nH]n2)c(Cl)c1,0.621%
24,CCCc1cc(C(=O)Nc2ccc(Cl)cn2)cs1,66.2% (active)
25,O=C(c1ccccc1)C(Cn1cncn1)C(Sc1ccccc1)c1ccccc1 (stereo not drawn),-0.476%

row,Compound,inhibition
1,COc1ccc(CNC(=O)COC(=O)c2c(C)nn(-c3ccccc3)c2C)cc1OC,-2.1%
2,COc1cc(-c2nnc(Cn3cc(C(F)(F)F)ccc3=O)o2)cc(OC)c1OC,-4.14%
3,O=C(NCCOc1ccccc1F)Nc1ccc(Br)cc1,-3.32%
4,CC(=O)N1CCC(C(=O)OCc2ccc(Cl)cc2)(c2ccccc2)CC1,-16%
5,COc1ccc(N(CC(=O)NCCSCc2cccc(Cl)c2)S(C)(=O)=O)cc1,4.81%
6,Cc1cccc(C2=N/C(=C/c3cccs3)C(=O)O2)c1,-4.38%
7,CN(C(=O)c1cc2c(=O)n3ccccc3nc2s1)C1CCCCC1,-2.55%
8,O=C(O)c1ccccc1OCc1ccccc1Cl,1.22%
9,O=C(CN1C(=O)NC2(CCOc3ccccc32)C1=O)Nc1cccc([N+](=O)[O-])c1 (stereo not drawn),7.44%
10,Cc1cc(C)cc(-c2nnc(SCC(=O)NC3CC3)o2)c1,-2.18%
11,COc1ccccc1NC(=O)C1=C(C)Nc2nc3ccccc3n2C1c1cccs1 (stereo not drawn),-5.43%
12,COc1ccc(N2CCN(C(=O)CNS(=O)(=O)c3ccc(C)c(C)c3)CC2)cc1,-6.38%
13,O=C(Nc1ccc2oc(-c3ccc4ccccc4c3)nc2c1)c1cccs1,5.01%
14,O=C(NCCc1ccco1)C(=O)NCCC1CCCCN1S(=O)(=O)c1ccccc1 (stereo not drawn),2.72%
15,COC(=O)c1ccc(NCC(=O)c2ccccc2)cc1,92.3% (active)
16,O=[N+]([O-])c1ccc2oc(-c3cccc(O)c3)nc2c1,84.7% (active)
17,CC(C)(C)C(=O)CSc1ccc(S(=O)(=O)N2CCCC2)cn1,0.226%
18,CCCCSc1nnc(-c2ccc(C)cc2)o1,33.5%
19,CCOc1ccccc1NC(=O)Cn1nnc(C(=O)NCc2cccs2)c1N,19.3%
20,CC(=O)N(C1=C(Cl)C(=O)c2ccccc2C1=O)c1ccc(C(=O)O)cc1,61.8% (active)
21,CCOc1ccc(-n2c(SCC(N)=O)nnc2-c2ccco2)cc1,-1.84%
22,Cc1ccc(/C=C2/SC(=S)N(CCC(=O)NCCCN3CCOCC3)C2=O)cc1,-1.52%
23,COc1cc(NC(=S)NCCSc2ccc(C)cc2)cc(OC)c1,-1.13%
24,CCCCCN(C(=O)CCC(=O)OCCOc1ccc(OC)cc1)c1c(N)n(CCCC)c(=O)[nH]c1=O,6.98%
25,COc1ccccc1CNC(=O)[C@@H]1CCCN1C(=O)[C@@H]1Cc2ccccc2CN1C(=O)OC(C)(C)C,-1.1%

row,Compound,inhibition
1,CC(=O)c1ccc(NC(=O)c2ccc3c(Cl)c4c(nc3c2)CCCC4)cc1,-0.476%
2,COc1ccc(OC)c(-c2csc(-c3cccs3)n2)c1,-5.23%
3,COC(=O)Cc1ccc(OCC(=O)NC2CCCC2)cc1,-7.77%
4,COC(=O)c1ccc(/C=N/N2C(C)CCCC2C)cc1 (stereo not drawn),-6.16%
5,CSCc1ccc(C(=O)Nc2cc(C)cc(C)c2)cc1,72.8% (active)
6,O=c1[nH]c(CN2CCOCC2)nc2scc(-c3ccccc3)c12,1.83%
7,COc1ccc(-c2cn3ccc(C)cc3n2)cc1,95.5% (active)
8,COc1ccc(C(=O)Nc2ccc3nc(N4CCCCC4)cc(C)c3c2)cc1OC,1.68%
9,CC(NC(=O)Nc1ccccc1)C(c1cccs1)N1CCN(c2ccccc2)CC1 (stereo not drawn),-7.79%
10,Cc1ccc(/C=N/NC(=O)c2cc3ccccc3cc2O)o1,55.8% (active)
11,CC(C)[C@H](NC(=O)N1c2ccccc2NC(=O)[C@@H]1C(C)C)C(=O)N[C@H](C(=O)O)c1ccccc1,-11.1%
12,CN1CCN(Cc2nc3cc(NC(=O)COc4ccc([N+](=O)[O-])cc4)ccc3n2C)CC1,0.315%
13,O=C(NCCOc1cccnc1)c1ccc(OC2CCN(Cc3ccccn3)CC2)cc1,-5.27%
14,CCOc1ccc(C(=O)Nc2cccc(-c3ccc4nncn4n3)c2)cc1,-9.4%
15,N/C(=N\OC(=O)c1ccc([N+](=O)[O-])cc1)c1ccccn1,89.6% (active)
16,Cc1nc(COc2cc3oc(=O)cc(C)c3cc2Cl)cs1,-13.3%
17,Cc1ccc(CNC(=O)CCNS(=O)(=O)c2ccc(Br)s2)cc1,-3.11%
18,CCOc1ccc(N/C=C/C(=O)c2ccccc2)cc1,93.7% (active)
19,CCC1(CC)NC(=O)N(Cc2nc3ccccc3s2)C1=O,-5%
20,Cc1ccc(-c2cn(S(=O)(=O)c3cccc([N+](=O)[O-])c3)nc2N)cc1,-7.7%
21,COc1ccccc1CNC(=O)CSc1nc(=O)n(Cc2ccncc2)c2c1CCC2,-3.51%
22,Cc1ccc(NC(=O)CN(C)C(=O)c2ccc(Cl)c(S(=O)(=O)NCc3ccco3)c2)cc1,-1.14%
23,O=C(O)c1ccc(N/N=C/c2ccc3ncccc3c2)cc1,97.1% (active)
